HCMV inh – inhibitors of human cytomegalovirus | HFF cells, HCMV-luciferase reporter, 72 h; hits give low values | activity change, negative = inhibition, % at 57.5 µM | actives 4.5% (n = 410,000) | AID 1259415; in the data active = activity change below about -60%; inconclusive = no clear call, values can overlap the other calls; inactive = above about -39%
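Cell-based, HFFs, 1000 cells/well, 16 h 37C; cpds in DMSO + HCMV-luc, MOI 1 PFU/cell; 72 h 37C; OneGlo luminescence after 5 min RT; norm. to buffer vs Salinomycin 10uM.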
Pf growth 96h – P. falciparum growth inhibition at 96 hour, primary screen for plastid delayed-death inhibitors; actives 6.9% (n = 320,000); AID 504834; Potency, µM (titrated, usually from 28.7 µM), without a hit: top-dose activity change, negative = inhibition, actives largely listed as inhibitors; P. falciparum luciferase reporter growth, 96 h; also: potency is read from the fitted curve at half-maximal effect
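Two-generation exposure (96 h) targets delayed-death phenotype. Reporter parasites carrying integrated firefly luciferase, in red cells at 2% hematocrit and 0.05% parasitemia final, kept at 37 C, 5% CO2; luminescence loss indicates inhibition.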
HCV inhibitor – HCV inhibition | Huh7.5.1 HCVcc-Cre infection, luciferase reporter, 44 h | Potency, µM (titrated, usually from 41.8 µM), for the others: top-dose activity change, negative = inhibition, usual class: inhibitors | actives 3.4% (n = 340,000) | AID 651820; also: potency is read from the fitted curve at half-maximal effect
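1,000 cells/well; 4 h culture; + compound; + HCVcc-Cre (~0.5 moi); 44 h; luciferase substrate, RT 15 min; read 15 sec.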
Pf growth 48h – P. falciparum growth inhibition at 48 hours (one generation); P. falciparum luciferase growth in erythrocytes, 48 h; Potency, µM (top dose mostly 28.7 µM), without a hit: at the highest dose activity change, negative = inhibition, usual class: inhibitors; actives 5.9% (n = 310,000); AID 504832; also: potency is read from the fitted curve at half-maximal effect
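Luciferase-expressing parasites in RBCs, 2% Hct / 0.1% parasitemia final; RPMI 1640 + 0.5% Albumax; 37 C, 5% CO2, one generation; luminescence read-out, lower signal = inhibition.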
Starred values were filed as active, the others as inactive; ? = inconclusive; / = no result given; [ ] = another dose, or the depositor's remark. An excerpt weighted towards active compounds, which were near 13% of everything screened. Unless noted, calls follow the shape of the dose curve; as a rule, active = well fitted inhibition curve with a large enough effect; inconclusive = small, poorly fitted or top-dose-only effect, or another doubt; inactive = no such curve, though single readings can be large or run the other way. % is scaled to controls: 0 for no effect and ±100 for the full control effect.

SMILES	HCMV inh	Pf growth 96h	HCV inhibitor	Pf growth 48h
Cc1ccc(C)c(Nc2ccc3nonc3c2[N+](=O)[O-])c1	-87*	?	-4%	-24%
CCOc1ccc(C(=O)Nc2ccc(N3CCN(S(C)(=O)=O)CC3)cc2)cc1[N+](=O)[O-]	-32	9.3µM*	-1%	-4%
CCN1C(=O)CC(c2ccccc2)N(C2CCCC2)c2nc(Nc3ccc(C(=O)NC4CCN(C)CC4)cc3OC)ncc21 (centres undefined)	/	/	8.9µM*	/
COc1ccc([C@@H]2[C@@H](C(=O)N3CCOCC3)CC(=O)N2C(=O)Nc2ccc(C)c(Cl)c2)cc1	11	/	/	/
COc1ccc(CC(=O)N2CCc3c([nH]c4ccccc34)C2c2ccc(SC)cc2)cc1 (centres undefined)	-10	/	/	/
COc1cc2nc(SCc3ccc(F)cc3)n(Cc3cccs3)c(=N)c2cc1OC	-10	?	?	?
CCOC(=O)c1cnn(-c2cc(C(C)(C)C)nc3c(-c4ccccc4)c(C)nn23)c1N	-23	-6%	9%	/
Cn1c2ccccc2c2cnn(CC(=O)NCCCN3CCN(c4ccccc4F)CC3)c(=O)c21	-15	-7%	10µM*	?
COc1ccc(Cl)cc1C(=O)Nc1ccc(NC(=O)c2ccco2)cc1	/	2.1µM*	?	?
N#Cc1nc(-c2cccc3ccccc23)oc1NCCN1CCCCC1	89	/	11µM*	?
CCCCOC(=O)Nc1ccc(C(=O)OC)cc1	-18	-3%	-24%	66%
Cn1c(=O)c2cc(NC(=S)NCc3ccccc3F)ccc2n1Cc1ccccc1	-20	/	/	/
CC(=O)Nc1ccc(Nc2nc3ccc(Cl)cc3n3cnnc23)cc1	-33	/	/	/
Cc1ccccc1OCC(=O)Nc1ccccc1C(=O)OCc1cc(=O)n2c(C)csc2n1	-75*	/	/	/
CC(OC(=O)c1cc(O)c2ccccc2c1O)C(=O)Nc1ccc(C(N)=O)cc1 (centres undefined)	31	12µM*	?	?
COc1ccc(C(O)(CCC(C)C)C(CN2CCOCC2)c2ccc(Cl)cc2)cc1 (centres undefined)	?	-24%	?	1.7µM*
CCN(c1ccccc1)c1nnc(NC(=O)Nc2ccc(Br)cc2F)s1	3	/	/	/
COc1ccc(C(=O)C[C@@H]2OC3CCCCC3N2S(=O)(=O)c2ccc(C)cc2)cc1OC (some centres undefined)	-17	/	/	/
Cc1ccc(/C=N\Nc2nc3ccc(Cl)cc3[nH]2)o1	-23	2.3µM*	-15%	2.6µM*
CCOC(=O)CN(C(=O)COc1nc(-c2ccccc2)cc(C)c1C#N)c1ccccc1	-29	?	4%	?
COc1ccc(S(=O)(=O)N2c3cc(Cl)ccc3Oc3nc4ccccc4nc32)cc1	-89*	32%	?	30%
Cc1nc(N)sc1-c1csc(Nc2ccccn2)n1	9	22%	-24%	86%
Clc1nc(N2CCOCC2)ncc1Br	1	1.9µM*	12%	2.6µM*
Cc1ccc(CSc2nc(=O)c3c(C)cc(C)nc3n2C2CC2)cc1	-101*	/	/	/
COC(=O)CC1Oc2ccc(C)cc2-n2cc(-c3ccc(C)cc3)nc21 (centres undefined)	-11	/	/	/
SMILES	HCMV inh	Pf growth 96h	HCV inhibitor	Pf growth 48h
CCN1CCN(CCCNC(=O)c2ccc3c(c2)N(Cc2ccccc2)CCS3)CC1	-33	?	10µM*	?
Nc1nc2ncccn2c1-c1ccc(F)c(F)c1	-6	/	/	/
CCCn1c(=O)c2c(C(=O)OCC)cc(-c3ccco3)nc2n(CCC)c1=O	14	1.5µM*	?	/
Cc1ccc(Oc2nc(C(F)(F)F)nc3ccccc23)cc1	-69*	49%	-1%	-5%
N#Cc1cc(-c2ccccc2)cn(Cc2c(Cl)cccc2Cl)c1=O	?	1.7µM*	-3%	?
Cc1c2cnn(CC(=O)NCc3ccc(F)cc3)c(=O)c2c(C)n1Cc1ccccc1F	2	/	/	/
CCOC(=O)c1sc2nc(C)nc(SCC(=O)N(CC)C3CCS(=O)(=O)C3)c2c1C (centres undefined)	-73*	?	-9%	?
CCOCCOC(=O)c1ccc(NC(=O)/C=C/c2ccc(OC)c(OC)c2)cc1	-2	/	/	/
CCc1c(-c2ccc(Cl)cc2)ncn1CCc1ccccc1OC	-23	/	/	/
CCN(Cc1ccc(OC)c(COC)c1)CC1CCCN(CCc2cccc(F)c2)C1 (centres undefined)	-31	?	13µM*	10µM*
CC(c1ccccc1)N1C(=O)CC(Sc2ncccc2C(=O)O)C1=O (centres undefined)	5	2.1µM*	4%	-1%
CC(=O)c1ccc(NC(=S)NC(NC(=O)c2ccco2)C(Cl)(Cl)Cl)cc1 (centres undefined)	-25	-32%	15%	/
COc1ccc(-c2oc(NC(C)=O)c(C#N)c2-c2ccc(OC)cc2)cc1	23	?	-16%	/
COC(=O)[C@]1(C#N)[C@H](CC(C)C)C(=O)N(Cc2ccc(Cl)cc2)[C@@H]1c1ccc(OC)cc1	10	/	/	/
COc1cc(NC(=O)c2ccc(OC)c([N+](=O)[O-])c2)ccc1NC(=O)c1cccs1	-32	-9%	?	19%
Cc1ccc(CNC(=O)c2cnc(N3CCCCC3)c3ccccc23)cc1	10	/	/	/
FC(F)(F)C1=CC(c2ccc(Cl)cc2)=NCCN1	43	2.6µM*	-11%	?
CNC(=O)c1ccccc1NC(=O)c1cccc(S(=O)(=O)N2CCCCC2)c1	-38	2.9µM*	-12%	?
Cc1c(C(=O)N2CCN(C)CC2)oc2ccc(S(=O)(=O)N3CCOCC3)cc12	30	8.3µM*	16%	-21%
CCn1c(=O)cc(SCC(=O)NCc2ccc(Cl)cc2)c2ccccc21	4	/	/	/
Cc1ccc(C(=O)Nc2ccccc2)cc1S(=O)(=O)Nc1ccccc1	2	/	/	/
CC1CCN(C(=O)Cn2c(SCC(=O)Nc3ccc(F)cc3)nc3ccccc32)CC1	-27	/	/	/
CCn1c(SCC(=O)NC2CCCC2)nnc1C(C)NC(=O)c1ccccc1F (centres undefined)	-23	-2%	6%	7%

Source: PubChem
